# Measured values published in PubChem BioAssay AID720676 (National Center for Advancing Translational Sciences (NCATS), 2013).
# Results filed as inconclusive are left out. Activity calls are given as the source filed them. Calls follow the shape of the dose curve; as a rule, active = well fitted curve in the direction sought with a large enough effect; inconclusive = small, poorly fitted or top-dose-only effect, or another doubt; inactive = no such curve, though single readings can be large or run the other way.
# Test: qHTS of small molecules that selectively kill Giardia lamblia: GS isolate Assay for SAR
# Conditions: Giardia lamblia GS isolate viability; series mostly up to 38.3 µM; activity change, negative = inhibition: at the top concentration
# Description: Giardia lamblia is a human pathogen afflicting impoverished nations, and the most common cause of outbreaks of diarrhea in the United States. Giardia has been classified by the CDC as a category B bioterrorism organism. The favored anti giardiasis drugs in the US are metronidazole or tinidazole, compounds that have undesirable side effects. Moreover, increasing resistance to these drug regimens and recurrence remains a concern. It is thus clear that alternative drug treatments are needed.
# In collaboration with the University of Maryland (College Park), a bioluminescence Giardia viability assay based on the trophozoites' ATP content was developed. This assay is suitable for high throughput screening, and miniaturized the assay for compound screening in 1536-well plates. The Molecular Libraries Small Molecule Repository (MLSMR) was screened against this assay to find compounds that selectively kill Giardia trophozoites (AID 540267). Selected compounds were re-acquired to confirm their trophozoite toxicity activity (AID 588397) and lead chemotypes were identified for medicinal chemistry optimization. The data herein is the result of the first round of SAR for this project. Decrease in luminescence signal indicative of tropozoite growth inhibition (inhibitors) is the desired outcome for this assay.
# NIH Chemical Genomics Center [NCGC]
# NIH Molecular Libraries Probe Centers Network [MLPCN]
# Assay Submitter (PI): Osnat Herzberg, University of Maryland, College Park, MD.
# Giardia assay media was dispensed to an assay plate at 2 ul / well volume. Twenty-three nanoliter / well compounds were pinned into the plates using the Kalypsys robotic system. Giardia trophozoites were dispensed into the well at a concentration of 100 cells / well and incubated anaerobically at 37C for 48 hours. After compound incubation, 4 ul/ well ATPLite 1-Step luminescence assay detection reagent was and the plates were incubated at room temperature. After 30 min of incubation with the detection reagent, luminescence signal was obtained using the PerkinElmer ViewLux plate reader. Data was then processed and normalized to both positive and negative controls. Biosafety level 2 laboratory practices were observed throughout the duration of this screen.
Compound,"activity change, negative = inhibition",outcome
Cc1cc(C)nc(NC(=S)N2CCN(c3ncccc3C#N)CC2)c1,6.52% (inactive),
FC(F)(F)c1cc(N2CCN(C(=S)Nc3cc(Cl)ccn3)CC2)cc(C(F)(F)F)c1,7.15% (inactive),
Cc1nc(CN(C)c2ncnc3ccc(-c4ccc5[nH]ncc5c4)cc23)cs1,-56.4% (inactive),
COc1ccnc(NC(=S)N2CCN(c3ccc(Cl)cc3Cl)CC2)c1,-24.1% (inactive),
Cc1ccnc(NC(=S)N2CCCc3ccc(C(F)(F)F)cc32)c1,25.8% [at 37.9 µM] (inactive),
COc1cccc(NC(=S)N2CCN(c3ccc(Cl)c(Cl)c3)CC2)n1,14.5% (inactive),
CSC(Cc1ccc(Cl)cc1)C(=O)Nc1ccc(Cl)cc1C(=O)O (stereo unspecified),-22.2% (inactive),
Cc1cc(C)nc(NC(=S)N2CCN(c3ccc(Cl)c(Cl)c3)CC2)c1,-30.3% (inactive),
FC(F)(F)c1cccc(N2CCN(C(=S)Nc3cc(C(F)(F)F)ccn3)CC2)c1,20.9% (inactive),
CC(Cc1ccccc1)C(=O)Nc1ccc(Cl)cc1C(=O)O (stereo unspecified),-4.47% (inactive),
COc1cccc(NC(=S)N2CCN(c3cc(Cl)cc(Cl)c3)CC2)n1,11.5% (inactive),
COc1ccnc(NC(=S)N2CCN(c3ncc(C(F)(F)F)cc3Cl)CC2)c1,15.5% [at 37.9 µM] (inactive),
COc1ccnc(NC(=S)N2CCN(c3cccc(Cl)c3Cl)CC2)c1,-19.6% (inactive),
Cc1ccnc(NC(=S)Nc2cccc(C(F)(F)F)c2)c1,12.3% (inactive),
Cc1ccnc(N=C(N)N2CCN(c3cccc(C(F)(F)F)c3)CC2)c1,-7.19% [at 37.9 µM] (inactive),
Cc1cc(C)nc(NC(=S)N2CCN(c3ccc([N+](=O)[O-])cc3Cl)CC2)c1,-33.6% (inactive),
Cc1ccnc(NC(=S)N2CCCN(c3cccc(C(F)(F)F)c3)CC2)c1,-22.1% (inactive),
S=C(Nc1cc(Cl)ccn1)N1CCN(c2cccc(Cl)c2Cl)CC1,17% (inactive),
Cc1ccnc(NC(=S)N2CC3CN(c4ncc(C(F)(F)F)cc4Cl)CC3C2)c1 (stereo unspecified),-29.8% (inactive),
Cc1ccnc(NC(=S)N[C@@H]2CCN(c3cccc(C(F)(F)F)c3)C2)c1,23% (inactive),
Cc1ccnc(NC(=S)N2CCN(c3cccc(C(F)(F)F)c3)CC2)c1,-32.4% [at 37.9 µM] (inactive),
Cc1ccnc(NC(=S)N2CC3CN(c4cccc(C(F)(F)F)c4)CC3C2)c1 (stereo unspecified),17.6% (inactive),
Cc1cc(C)nc(NC(=S)N2CCN(c3ccc(Cl)cc3C(F)(F)F)CC2)c1,-7.54% [at 37.9 µM] (inactive),
Cc1cc(C)nc(NC(=S)N2CC3CN(c4ccc(Cl)cc4C(F)(F)F)CC3C2)c1 (stereo unspecified),-26.8% (inactive),
Cc1cc(C)nc(NC(=S)N2CCN(c3ccc(Cl)cc3Cl)CC2)c1,-6.72% [at 37.9 µM] (inactive),
FC(F)(F)c1cccc(N2CCN(C(=S)Nc3nccc4ccccc34)CC2)c1,,inactive
